# Compound activity: PubChem, several laboratories
# Shown are actives, neighbours in structure and some others; about 2.4% of the full set was active somewhere.
# APOBEC3G inh – APOBEC3G (human) deaminase inhibition; Q9HC16; recombinant A3G, ssDNA deamination FAM/TAMRA fluorescence; inhibition, % at 20 µM; hit rate 0.28% among 330,000;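 active means inhibition of at least 40% at 20 µM, with no more than 30% in the related APOBEC3A deaminase screen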;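 further: plate controls were DMSO wells with A3G for no effect and wells lacking A3G enzyme for full effect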
# Target sequence (Q9HC16 whole entry, looked up): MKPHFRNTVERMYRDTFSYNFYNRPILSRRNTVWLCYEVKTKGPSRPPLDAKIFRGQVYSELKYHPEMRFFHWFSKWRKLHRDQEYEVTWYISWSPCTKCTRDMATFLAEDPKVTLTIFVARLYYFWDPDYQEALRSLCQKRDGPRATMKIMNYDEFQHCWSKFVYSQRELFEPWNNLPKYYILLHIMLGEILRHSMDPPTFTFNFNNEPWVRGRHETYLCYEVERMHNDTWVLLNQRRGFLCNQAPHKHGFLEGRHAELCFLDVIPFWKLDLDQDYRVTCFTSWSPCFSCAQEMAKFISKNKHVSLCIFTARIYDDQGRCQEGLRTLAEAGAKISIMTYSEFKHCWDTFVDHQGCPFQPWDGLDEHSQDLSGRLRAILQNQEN
# APOBEC3A inh – human APOBEC3A DNA deaminase inhibition. P31941. recombinant A3A, FAM/TAMRA ssDNA deamination fluorescence. inhibition, % at 20 µM. hit rate 0.41% among 330,000. AID 493011;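 active means at least 40% inhibition at 20 µM here, with at most 30% in a related deaminase screen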;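 further: plate controls were A3A with DMSO for no effect and wells lacking A3A enzyme for full effect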
# Target sequence (P31941 whole entry, looked up): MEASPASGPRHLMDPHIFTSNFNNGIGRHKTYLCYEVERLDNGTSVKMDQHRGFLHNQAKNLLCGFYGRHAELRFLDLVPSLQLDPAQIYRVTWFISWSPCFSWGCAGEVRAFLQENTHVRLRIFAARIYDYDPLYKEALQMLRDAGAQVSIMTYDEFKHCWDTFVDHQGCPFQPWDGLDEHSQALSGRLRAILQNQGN
# PfM18AAP inh – PfM18AAP enzyme inhibition | inhibition, % at 7.35 µM | AID 1822 | recombinant PfM18AAP, H-Glu-NHMec fluorogenic cleavage | hit rate 1.2% among 290,000;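 active means inhibition above the campaign mean inhibition over all tested compounds plus 3 SD, cut at about 28% in these data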;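 further: 0% = plate median of test compound wells and 100% = 2 mM ZnCl2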
# Yeast superoxide – caloric restriction mimetics inhibiting age-related superoxide in yeast. superoxide response (% of plate mean), % at 10 µM. S. cerevisiae aged cells, superoxide DHE fluorescence; hits give low values. hit rate 0.18% among 330,000;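 active means superoxide response under a set limit, about three screen SD below normal, cut at about 65% in these data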;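 further: yeast aged for seven days with compound at 30 °C before DHE staining; 100% = average MFI of all compound-treated wells on the plate with controls excluded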
# PfGluPho inh – PfG6PD (Plasmodium falciparum) enzyme inhibition. PfGluPho enzyme, NADPH resazurin-diaphorase fluorescence. inhibition, % at 20 µM. hit rate 0.78% among 350,000. AID 504690;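 active means inhibition reaching at least a set limit at 20 µM in the primary screen, cut at about 59% in these data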;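 further: 0% = DMSO wells with substrate and 100% = DMSO wells lacking glucose-6-phosphate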
# APOBEC3G confirm – APOBEC3G (human) deaminase inhibition, confirmed | shares compounds with APOBEC3G inh | recombinant A3G ssDNA deaminase, UDG/FAM-TAMRA fluorescence | inhibition, % at 20 µM | hit rate 72% among 890 | AID 493152;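 active means inhibition reaching a set limit in any replicate at 20 µM, the limit being 80% of the first screen's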
# UDG A3G counter – counter-screen for APOBEC3G inhibitors: E. coli UDG. shares compounds with APOBEC3G inh. UDG counterscreen, FAM/TAMRA oligo fluorescence. inhibition, % at 20 µM. 710 tested, under 10 active;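 active means compounds giving 40% or more inhibition at 20 µM in any one of the three replicates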;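 further: plate controls were DMSO wells with UDG and oligo for no effect and DMSO wells lacking both for full effect; inhibitors lower the FAM signal released by uracil excision and alkaline cleavage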
# * marks the source's active call; other numbers are inactive results; · = not tested or not shown.
SMILES,APOBEC3G inh,APOBEC3A inh,PfM18AAP inh,Yeast superoxide,PfGluPho inh,APOBEC3G confirm,UDG A3G counter
Cc1csc(NC(=O)C(NC(=O)c2ccccc2F)C(C)C)n1 (stereo unspecified),-8,-1,0,100,5,·,·
N#Cc1ccc(-c2c(-c3ccccc3)ncc3cc(F)ccc23)cc1,-6,3,·,96,11,·,·
CCCCN1C(=O)C2(NNc3ccccc3O2)c2ccccc21 (stereo unspecified),43*,1,9,95,16,5,·
CC[N+](C)(CC)CCOC(=O)C(O)(c1ccccc1)C1CCCCC1 (stereo unspecified),19,3,2,85,-1,·,·
Nn1c(C2COc3ccccc3O2)n[nH]c1=S (stereo unspecified),60*,-5,26,98,38,83*,-2
Cn1c(-c2csc(-c3ccccc3)n2)n[nH]c1=S,45*,0,5,82,13,64*,-4
Nc1ccc2nc(-c3ccc(Cl)cc3)[nH]c2c1,-4,-4,·,96,35,·,·
COCCOC(=O)c1c(C)n(C)c2ccc(OC(=O)N3CCOCC3)cc12,3,-3,-3,105,-1,·,·
CCN1C(=O)[C@H]2[C@@H](c3ccc(-c4ccccc4)cc3)N3CCC[C@@]3(C(=O)OC)[C@H]2C1=O,-10,-5,·,·,-13,·,·
COC(=O)/C=C/c1ccc2c(c1)OCO2,-8,2,-3,108,-6,·,·
O=C(CCS(=O)(=O)c1ccc(Cl)cc1)Nc1ccc(F)cc1,0,3,-10,92,-42,·,·
COc1ccc(-c2nc(=S)[nH][nH]2)cc1OC,61*,-15,22,103,20,93*,2
Cc1cccc(/C=N/n2c(-c3ccncc3)n[nH]c2=S)c1,79*,-2,5,101,11,99*,-2
COc1ccc(OC)c(C2CC(=O)N3CN(c4ccccc4)CSC3=C2C#N)c1 (stereo unspecified),46*,2,25,86,81*,56*,-4
CCONC(=NC)c1nonc1N,-4,0,1,103,-13,·,·
Nc1n[nH]c(=S)n1-c1ccc(Cl)cc1,52*,-2,23,103,43,63*,0
COc1ccccc1C(=O)NC(C)c1ccc(-n2ccnc2)cc1 (stereo unspecified),-2,3,4,89,0,·,·
Cc1ccsc1/C=N/n1c(-c2ccncc2)n[nH]c1=S,52*,-11,28,94,36,75*,-3
COc1ccc2c(c1)c1ccc3c(c1n2C)C(=O)C=CC3=O,6,-6,5,·,56,·,·
CSc1ccccc1C(=O)Nc1ncn[nH]1,11,-2,5,100,10,·,·
O=C(O)c1ccc2c3c(ncnc13)-c1ccccc1C2=O,61*,1,2,115,20,41*,2
Cc1ccc(COC(=O)CN2C(=O)NC3(CCCCC3C)C2=O)cc1 (stereo unspecified),9,2,·,·,-18,·,·
Cc1nn(Cc2ccc(C(=O)O)o2)c(C)c1[N+](=O)[O-],54*,-1,-3,95,-12,7,-1
O=[N+]([O-])c1cc2c(cc1/C=N/n1c(-c3ccccc3)n[nH]c1=S)OCO2,55*,-3,14,91,38,84*,-3
COc1ccc(C)cc1N(CC(=O)Nc1ccc(S(=O)(=O)N2CCCC2)cc1)S(C)(=O)=O,-11,-1,-1,102,-18,·,·
SMILES,APOBEC3G inh,APOBEC3A inh,PfM18AAP inh,Yeast superoxide,PfGluPho inh,APOBEC3G confirm,UDG A3G counter
O=c1c2ccccc2sn1-c1cc(S(=O)(=O)N2CCOCC2)ccc1N1CCOCC1,77*,0,31*,109,111*,77*,2
Cc1occc1-c1n[nH]c(=S)n1-c1ccccc1,42*,-2,17,106,20,14*,-5
Nn1c(COc2ccc(Cl)cc2)n[nH]c1=S,53*,1,19,85,19,58*,3
COCCCN(CCCN)Cc1ccco1,71*,-2,-4,103,7,20,4
NS(=O)(=O)c1cccc(C(=O)N2CCCc3ccccc32)c1,·,·,·,·,-12,·,·
COc1cc(C(=O)N2C(=O)CCC2=O)cc(OC)c1OC,57*,0,-22,100,-17,5,-1
COc1cc(/C=N/N2CCN(C3c4ccccc4-c4ccccc43)CC2)cc(OC)c1OC,-6,-4,-11,114,-2,·,·
O=C(Oc1ccc(Cl)c(Cl)c1)C1=CC=CN2CCS(=O)(=O)N=C12,-5,-4,·,80,3,·,·
Nc1c(-c2ccccc2)cnc2ncnn12,-3,-2,-15,123,10,·,·
CSCCC(NC(=O)c1ccco1)C(=O)Nc1ccncc1 (stereo unspecified),14,2,5,103,5,·,·
O=C(O)CC(Sc1n[nH]c(=S)s1)C(=O)O (stereo unspecified),44*,1,25,101,39,60*,3
COc1ccc(C2CC(=O)N3CN(c4ccc(C)c(Cl)c4)CSC3=C2C#N)cc1 (stereo unspecified),52*,4,17,84,70*,52*,·
c1ccc(CCc2nn3c(C4COc5ccccc5O4)nnc3s2)cc1 (stereo unspecified),48*,2,2,99,49,31*,3
O=S(=O)(c1ccc(NC(=S)NN=Cc2ccccc2O)cc1)N1CCCCC1,·,·,·,·,-16,·,·
CCOC(=O)C1=C(C)N=c2s/c(=C3\C(=O)Nc4ccccc43)c(=O)n2C1c1ccc2c(c1)OCO2 (stereo unspecified),-5,0,-20,111,6,·,·
Cc1c(/C=N/Nc2ccc(F)cc2)c(O)n(C)c(=O)c1C#N,64*,-1,13,96,11,-1,-3
Cc1ccc(-c2n[nH]c3c2C(c2ccccc2)N(c2ccc(C(=O)O)cc2)C3=O)cc1 (stereo unspecified),74*,-8,0,102,-1,3,3
S=c1[nH]nc(-c2cccnc2)n1/N=C/c1cccs1,41*,-10,26,89,3,81*,-5
CC(=O)O[C@H]1[C@H](O)[C@H](Oc2c(O)c(C)c3c4c2[C@@H](C)CC[C@@H]4[C@@H](C)C[C@H]3C=C(C)C)O[C@@H](C)[C@H]1O,-6,1,·,92,20,·,·
O=C(NC1CC(=O)N(c2ccc3c(c2)OCCO3)C1)N1CCCCC1 (stereo unspecified),0,0,·,99,-10,·,·
O=C(CC(=O)c1cccs1)c1ccncc1,·,·,·,·,-7,·,·
COc1ccc(NC(=O)NCc2ccccn2)c(OC)c1,-6,-6,-8,91,-14,·,·
CCCc1c(C(=O)N/N=C/c2ccco2)nnn1-c1nonc1N,-7,-3,3,84,-14,·,·
COCCn1c(SCC(=O)Nc2cc(C)on2)nc2c(c1=O)SCC2,-1,-4,1,106,11,·,·
CS(=O)(=O)c1ccc2nc(N)sc2c1,-5,-2,-9,92,4,·,·
